In all, about 3,300 compounds went through this assay and about 35 (1%) were called active. Rule as the data show it: active = inhibition above about 11%; inactive = the rest. Only a sample is shown.
What follows are compounds tested against 1-phosphatidylinositol 4,5-bisphosphate phosphodiesterase beta-3 (Homo sapiens) (UniProt Q01970) (assay: PLC-beta3 inhibitor confirmation, biochemical, fluorescence, purified enzyme (AID 743261)). Conditions: purified PLC-beta3, fluorogenic substrate fluorescence; at 12.3 µM; stronger effect = higher value.
Sequence of 1-phosphatidylinositol 4,5-bisphosphate phosphodiesterase beta-3 (Homo sapiens) (Q01970 whole entry, looked up): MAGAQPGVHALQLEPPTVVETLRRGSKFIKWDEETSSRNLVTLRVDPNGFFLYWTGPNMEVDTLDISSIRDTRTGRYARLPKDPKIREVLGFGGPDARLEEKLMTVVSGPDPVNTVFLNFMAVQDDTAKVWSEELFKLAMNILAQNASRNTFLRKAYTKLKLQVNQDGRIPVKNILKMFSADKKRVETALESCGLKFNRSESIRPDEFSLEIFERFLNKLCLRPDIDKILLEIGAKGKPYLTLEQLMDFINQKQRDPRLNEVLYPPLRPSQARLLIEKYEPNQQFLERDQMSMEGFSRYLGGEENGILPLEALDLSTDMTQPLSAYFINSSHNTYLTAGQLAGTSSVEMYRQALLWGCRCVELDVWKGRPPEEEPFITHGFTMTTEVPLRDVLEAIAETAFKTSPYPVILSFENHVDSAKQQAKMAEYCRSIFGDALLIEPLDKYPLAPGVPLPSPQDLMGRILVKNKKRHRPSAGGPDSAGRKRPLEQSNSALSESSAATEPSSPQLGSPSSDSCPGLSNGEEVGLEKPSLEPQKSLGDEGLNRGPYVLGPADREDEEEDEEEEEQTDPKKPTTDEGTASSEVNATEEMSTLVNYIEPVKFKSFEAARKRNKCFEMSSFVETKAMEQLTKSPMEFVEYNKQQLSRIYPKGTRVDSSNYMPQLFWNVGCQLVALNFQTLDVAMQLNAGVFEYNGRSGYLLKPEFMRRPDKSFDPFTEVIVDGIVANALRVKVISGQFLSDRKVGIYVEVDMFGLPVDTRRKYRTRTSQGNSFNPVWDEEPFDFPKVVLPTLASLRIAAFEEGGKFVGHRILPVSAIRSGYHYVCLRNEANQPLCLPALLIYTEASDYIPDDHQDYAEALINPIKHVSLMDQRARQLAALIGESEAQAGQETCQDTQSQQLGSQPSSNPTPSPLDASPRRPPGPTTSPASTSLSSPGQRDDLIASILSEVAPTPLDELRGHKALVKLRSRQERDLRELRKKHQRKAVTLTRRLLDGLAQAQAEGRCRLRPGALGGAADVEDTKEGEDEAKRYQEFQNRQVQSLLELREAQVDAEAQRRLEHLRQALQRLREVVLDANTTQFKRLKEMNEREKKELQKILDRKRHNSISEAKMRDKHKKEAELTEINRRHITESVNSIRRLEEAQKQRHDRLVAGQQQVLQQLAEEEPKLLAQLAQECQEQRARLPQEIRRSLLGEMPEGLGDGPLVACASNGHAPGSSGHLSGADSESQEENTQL

inhibition, inactive:
COc1ccc(/C=C2\N=C3CCCN3C2=O)cc1 -5.85%, CC(=O)c1c(C)[nH]c(C(=O)OCC(=O)Nc2cc(S(=O)(=O)N3CCCCC3)ccc2C)c1C 2.76%, COC(=O)N(C)C[C@@H]1OCc2cnnn2CCCC(=O)N([C@@H](C)CO)C[C@@H]1C -4.12%, O=C(C[C@H]1C(=O)N(c2ccc(F)c(F)c2)C[C@@H]1Cc1ccccc1)Nc1ccccc1 9.92%, COc1ccc(/C(C)=N/N2CCOCC2)c(O)c1 -14.9%, O=C1c2ccccc2S(=O)(=O)N1CC(O)Cn1c2ccccc2c2ccccc21 (stereo not drawn) -0.97%, CN(C(=O)c1cccc(NC(=O)Cc2cccc([N+](=O)[O-])c2)c1)C1CCCCC1 2.33%, Cc1ccc(C)c(N2CCN(S(=O)(=O)c3c(C)[nH]c(C)c3C(=O)N3CCCC3)CC2)c1 -5.1%, CC1CCN(S(=O)(=O)c2ccc(S(=O)(=O)NCc3ccco3)cc2)CC1 -1.58%, CC1(C(=O)NCc2ccccc2)CSCC(=O)N1CCCN1CCOCC1 (stereo not drawn) -2.02%, Nc1nnc(SCC(=O)OCc2ccc(Cl)c(Cl)c2)s1 -2.66%, CN(C)S(=O)(=O)c1cccc(NC(=O)COC(=O)C2(c3ccccc3F)CCCC2)c1 0.6%, O=C(Nc1ccc(Br)cc1)C1CCC(=O)N1Cc1ccccc1Cl (stereo not drawn) -0.11%, Cc1cccc([C@@H]2[C@@H]3C(=O)N(Cc4ccccc4)C(=O)[C@@H]3[C@]3(Cc4ccc(Cl)cc4)C(=O)N(c4cccc(Cl)c4)C(=O)N23)c1 5.38%, COc1ccc(C(N)c2csc(NC(=O)Nc3cccc(C(F)(F)F)c3)n2)cc1 (stereo not drawn) 3.1%, O=S(=O)(Nc1ccc(Oc2ncccn2)c(Cl)c1)c1ccc(F)cc1 -3.4%, CCOc1ccccc1C1CC(c2cccc(NS(C)(=O)=O)c2)=NN1C(=O)c1ccccc1 (stereo not drawn) -3.53%, Cc1ccc(Cn2ccc(NC(=O)C3C4CCC(C4)C3C(=O)O)n2)cc1 (stereo not drawn) -9.86%, COc1ccccc1C(=O)N1C(CC(=O)Nc2ccccc2C)C(=O)NC2CCCCC21 (stereo not drawn) -8.41%, CCn1c(SCC(C)=O)nc2sc3c(c2c1=O)CCCC3 -2%, C=CCn1c(SCn2nnc3ccccc3c2=O)nnc1-c1ccc(Cl)cc1 -0.45%, Cc1cccc(NC(=O)c2ccc3c(=O)n(CC4CCCO4)c(=S)[nH]c3c2)c1 (stereo not drawn) 1.92%, O=C(COc1ccc(Cl)cc1)N1CCN(c2cccc(C(F)(F)F)c2)CC1 -5.48%, O=C(O)c1ccc(Cn2c(=S)[nH]c3cc(Cl)ccc3c2=O)cc1 -7.23%, O=C(NCc1cccnc1)c1cc(C2CCCCN2C(=O)CCc2ccccc2)on1 (stereo not drawn) 1.6%, CCCCc1nc2ccccc2c(NC(=O)CN2CCN(C)CC2)c1CCC -2.31%, O=C(NC12CC3CC(CC(C3)C1)C2)N1CCCC(CO)C1 (stereo not drawn) -3.42%, O=S(=O)(c1ccc(F)cc1)N1CCN(C(=S)NC2CCCC2)CC1 -3.43%, CC1Oc2ccccc2N(Cc2cccnc2)C1=O (stereo not drawn) -1.95%, COc1ccc(C(CNC(=O)c2cc(S(=O)(=O)Nc3cccc(C)c3)ccc2C)N2CCCC2)cc1 (stereo not drawn) -3.32%, CCOC(=O)[C@]12CCCC=C1N(CCCOC)C(=O)[C@@H]2CC(=O)N1CCOCC1 -1.19%, O=C1/C(=C\c2ccsc2)NC(=S)N1c1ccccc1 -5.74%, FC(F)(F)c1cnc(Oc2ccccc2-c2nnc(-c3ccc(Cl)cc3)o2)c(Cl)c1 -7.7%, CN(C)/C=C(/C(=O)c1ccc(Cl)cc1)S(=O)(=O)c1ccccc1 -1.45%, CC(C)(C)c1ccc(C(=O)Nc2cc(Cl)c(Br)cc2C(=O)O)cc1 -8.39%, CS(=O)(=O)N(Cc1ccc(Cl)cc1)c1ccc(C(=O)NCCSCc2ccco2)cc1 1.86%, Cc1ccccc1C(=O)Nc1ccccc1Sc1ccccc1 -4.34%, CC(C)CCSc1ncnc2c1oc1nc3c(cc12)COC(C)(C)C3 -2.11%, O=C(CCNS(=O)(=O)c1ccc(Br)cc1)NCC1CCCO1 (stereo not drawn) 1.04%, O=C(c1ccc2c(c1)OCO2)N1CCNc2ccccc2C1 -2.69%, CCCCn1c(SCC(=O)N2CCCC2=O)nc2cc(S(N)(=O)=O)ccc21 0.23%, O=C(CSc1nnc(-c2ccncc2)n1C1CCCCC1)Nc1ccccc1 -1.28%, Cc1ccc(NC(=S)N(Cc2ccco2)C(C)c2cccs2)cc1 (stereo not drawn) -0.01%, Cc1ccc(-c2cn(S(=O)(=O)c3cccc([N+](=O)[O-])c3)nc2N)cc1 -2.7%, CN(CC(=O)NC1CCCCC1)S(=O)(=O)c1ccc(Br)s1 3.57%, NC1=NN(c2cccc(C(=O)O)c2)C(=O)C1 0.11%, COc1ccccc1C(=O)Nc1cccc(C(=O)N2CCOCC2)c1 -1.43%, Cc1nc(Nc2ccccc2C)c2cnn(C)c2n1 -0.91%, C=CCOc1ccc(Cl)cc1CNCCCN1CCOCC1 1.5%, Cc1nc2ccccc2nc1CC(O)(c1ccccc1)c1ccccc1 1.99%, C=CCOc1ccccc1/C=N/NC(=O)Cc1ccccc1 -2.73%, O=c1c([N+](=O)[O-])cc(C(F)(F)F)cn1Cc1cccc(Cl)c1 4.27%

inhibition, active:
C=CC1=C(C(=O)O)N2C(=O)[C@@H](NC(=O)/C(=N\OCC(=O)O)c3csc(N)n3)[C@H]2SC1 20.5%
